Results reported in PubChem BioAssay AID1508600 (Functional Genomics Laboratory (NCATS/FGL), 2020).
Among all 53,000 sequences or so, about 3,700 (7%) were called active. The entries come from a sample that favours actives as a whole. Values without a mark were called inactive.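 The calls were made as follows: active = gene knockdowns whose robust z-score for IL-1 alpha signal is at least 2 or at most -2, so actives lie on both sides; inactive = the rest.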

Assay: Components of the Cytosolic LPS Sensing Pathway: Gene Identification via Genome-wide siRNA Screen;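 also: robust z of the log signal after scaling to non-targeting control siRNA wells of the plate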
Details: RAW264.7 macrophages, IL-1a HTRF, actives lie on both sides, screened at 100 nM (by protocol), cells primed 5 h with Pam3CSK4 first
Summary of the method: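 Knockdown: 100 nM siRNA, 48h, RAW264.7. Stimulation: Pam3CSK4 5 h, then LipidA via TransIT-TKO 24 h. Output: supernatant IL-1a HTRF, negative-control-normalized, log robust z-score; viability by CellTiter-Glo.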

| Sequence | z-score |
| --- | --- |
| GGGAGAGUCAAAAAAAGAUTT against Khdrbs1 | -0.536 |
| GGUAGAGCUAAGUAAAGAGTT against Pwp1 | -0.977 |
| CCUUAAGGAACUAGGAUUCTT against Lgr5 | 1.05 |
| GCUACUUCGGGAAUUUUACTT against Ttc21a | -1.16 |
| GGAUCAACAGAGGUUGGCATT against Aldh1a7 | -2.03 (active) |
| GGGUCUCUAAGUGCUCCGUTT against Sfxn2 | 0.433 |
| CCACCCAAAAGUAAAAAGUTT against Rpp38 | -1.29 |
| GGAUCCAUCCGUCUCUAAGTT against Rprd2 | 0.628 |
| CAGGCUGGUUACUUUGGCUTT against Lhfpl5 | -0.246 |
| GGAUUUUUACAGAGACAUGTT against Actr6 | -0.821 |
| CCAUGAAAAACUUAGUGUGTT against Trim37 | 0.682 |
| GGUCAAAAGACUGUACAUATT against Timm8a2 | 2.07 (active) |
| CCUGGCUUACAGUACAUGCTT against Adarb1 | 1.21 |
| GCAAGUCGUAAGCCUCAGGTT against Mrps10 | 0.533 |
| GGAAGAAGUAGACCUGUCUTT against Aar2 | -2.36 (active) |
| GGGUACAGACGAUGUUUGATT against Unc45b | 0.347 |
| CCACUAUGAAUCGUGGUUCTT against Sp6 | 0.731 |
| GCUAGAGUAGCUUUGGGCATT against Glra3 | 1.37 |
| GGUGUACCCAGUACUGCCATT against Cdk2 | 0.57 |
| GGUGGAAUAUAUUGAGUAUTT against Fam199x | 0.251 |
| CGACCCUCUAAGGAUAUGCTT against Zfp456 | 1.01 |
| GCCCGCCUAUUUGAAAGCATT against Zfp740 | 0.839 |

| Sequence | z-score |
| --- | --- |
| GGAAGAUGGGCUAUUUCAUTT against Gabra6 | 0.545 |
| GGUACUUCCUCAUUUACCUTT against Zdhhc4 | 0.541 |
| GAGAGCGGAGAGAUCAAAGTT against Iltifb | 0.108 |
| GGUAACAAGAGGUCUAGCATT against P2ry1 | 3.66 (active) |
| GGUGUGUGCAGGACUAAAUTT against Cacng3 | 0.955 |
| CACGCAGAUGAUUAAGUUGTT against Olfr1000 | 1.25 |
| GCCUUGUUACAAAUAGUCGTT against Tcf12 | 0.266 |
| GGUUCUGAACACAUUUCCATT against Cyp2d13 | -1.07 |
| GCUAAACUUAAGUCCAUCATT against Supt7l | -0.592 |
| GCGAACUUUUACAUUUCGATT against Gmpr | 0.272 |
| GGAUGAGAAUAUUGAAAGATT against 4932415M13Rik | -0.225 |
| GGAGAAACUCUUCAGGCUUTT against Tceal8 | -2.19 (active) |
| GCUGUGAUCAGGACGAGAATT against Stx2 | 0.187 |
| GGAGGUGUUAGAUUUUGACTT against Asrgl1 | -0.295 |
| GGUAACAUACUAAAAGAAGTT against Vmn2r10 | -1.21 |
| GCUACUAAACAGGGUGUGATT against Gpsm3 | -2.42 (active) |
| GGCAUUCCCAGUCGUAAAGTT against Kctd3 | -1.1 |
| GGAACAUCAUCCACUGGAATT against Crhr1 | 6 (active) |
| GCUUGCUUAUGGCCUAUUATT against Ucma | -2.05 (active) |
| GGAGACGGAGCUGUUAGAUTT against Plcb1 | -0.104 |
| CCAACAAAAGCCUAUUCGGTT against Hsh2d | -0.169 |
| GCCAUACCCUGAAUUACCATT against Ndnf | -2.01 (active) |

| Sequence | z-score |
| --- | --- |
| GGAGCUCUACAUCAUAGACTT against Lhx1 | 0.579 |
| GGAUGGGAUGAAAAUUGAATT against Papolg | -0.566 |
| GGCCUUUGUACAGGACCCATT against Tor2a | -1.01 |
| GGCAAUCUCCUUUAAUUGATT against Zfp329 | 0.237 |
| GGUGGAGAGAAAGAGAAAATT against Mcm8 | 0.767 |
| GGAGCAGUCUAUCUUUGGUTT against Dbn1 | 1.3 |
| GCCACCAUUAAAAGACUGATT against Gdnf | 0.737 |
| GGCCUUAGGAAUCAAGUUGTT against 9530053A07Rik | 1.24 |
| GCCUAAUCAUUCCCAGCAUTT against Oog2 | 0.211 |
| GGAUCCCAGAUUGAAAACUTT against Rnf5 | -0.92 |
| GGACUACAUCAACCUGGAUTT against Mlf2 | 0.25 |
| GGAGGUCAAAGUAAACUGGTT against Tial1 | 2.2 (active) |
| GGCUGGUUUACAACAGAACTT against Pla2g15 | -0.647 |
| GGAUGGAUUACUGAAAGUUTT against Wdr35 | 0.715 |
| GGGAGGAAAUGAAUGAAUUTT against Gypc | 0.686 |
| CCUUGUAAGUGAGAUCCGATT against Olfr118 | 1.38 |
| GGAGGUAACAACAACAGAATT against BC028528 | 0.7 |
| GGGCUCUUUAGUACUAGAATT against Spn | -0.612 |
| GGCAGAAAAGAUGGAAAAUTT against Evi5l | -2.1 (active) |
| CGCAUACUGAUGAUAACUATT against Zfp317 | 2.12 (active) |
| GGUAACCUGAUGGCUGAAATT against Zfp692 | 2.79 (active) |
| GGUAGAGCUGCACUUUGGATT against Hddc3 | -1.43 |

| Sequence | z-score |
| --- | --- |
| UGGACUUGCUUCUCACAUCTT against Olfr694 | -2.22 (active) |
| GGAGAGUACAGACACUGAGTT against Masp2 | -0.22 |
| GGCCUUAGGAAAAAAAAAGTT against Bad | 0.956 |
| GGACCAGGUCCGUUGGAAUTT against Efna1 | 0.636 |
| GCGACCAGCAGGUCAAAAUTT against Hoxd12 | 3.09 (active) |
| GGCCGAGAAGAUCAAAGCATT against Mrpl12 | -0.116 |
| GCGAGACUAUCAAAUCUAUTT against Gabra4 | 0.948 |
| GCAGUGAUCAGGUAAUGAATT against Igf2 | 0.431 |
| CGUUUGAUGAGACCAUGUATT against Vwf | -0.459 |
| GGGCAAUUCUAUCAAAGAGTT against Gps1 | -2.14 (active) |
| GGACAAAGUAUUUGUGACCTT against Cd3d | 0.00913 |
| GCUAGAUCUUUCAUCCAACTT against Lrtm1 | 1.2 |
| GCUAAUUCCAAGAAAGAAGTT against Lifr | -0.326 |
| GGAAAGCAAAAAGUUUCAGTT against Fam118b | -1.14 |
| GCUUUUUGAGUCUGAUUUATT against Dmgdh | 0.413 |
| GGCCGAUGCCAAAUUGGUATT against Olfm1 | 0.0323 |
| GGUAUCAAAACAACAGUCCTT against Upk1b | -0.709 |
| GGCAUCUAUACCAGUAAUATT against Mllt6 | -0.562 |
| CGAGUUCAUCAAAAAGGAATT against Kansl1l | 0.708 |
| GGCAACCAGUCUCAUCAAUTT against Scgb1b27 | -0.927 |
| GGCGUGCGAUAACACGCAATT against Med18 | 1.05 |
| GGAACCUUCAGAGCGACUUTT against Trib3 | 0.224 |

| Sequence | z-score |
| --- | --- |
| GGACUCCCUGGAUUUCAGATT against Rapgef3 | -1.34 |
| GCAGCAGUGCUUACUUAACTT against Ccdc25 | 0.212 |
| GGAGUGACUCCUACAAAAUTT against Ms4a4b | -2.01 (active) |
| GGACCAGCUGGACAAAAGATT against Zbtb18 | 0.131 |
| GGAUCAUCAAGAUAUAGAUTT against Trpm7 | 2.44 (active) |
| GGAUCAUCUCCUCUACUCUTT against Olfr394 | -1.84 |
| GGCUUACAGUUCCAUAUGGTT against Olfr401 | -1.11 |
| GGUCUGAGCUUCCAAUAACTT against Reep5 | 0.183 |
| GCCUGUGUAUUACUUUUUUTT against Sned1 | -0.786 |
| GGAUGUGAAAUUCAAGCUUTT against Dhx34 | -0.457 |
| CCAUCUUCAGCAGUGGAAATT against Rph3al | -1 |
| CGUAGACUUAACCUACAAATT against Dync2h1 | 1.88 |
| CGUGGAAGACAUACAACCCTT against Tmem181a | 3.03 (active) |
| GGACCAGACGAACAGUGAUTT against Surf2 | 2.28 (active) |
| GUUCUUUUUCUUCGGUUCCTT against Olfr1020 | 0.769 |
| GGUUUCUGGAAGAAACUGGTT against Polr1a | -0.927 |
| CCCUGGAUUGAGGAUCGUUTT against Mrgpra8 | -1.14 |
| GGAAGAAGAAAGAUUCAAATT against Bcan | -0.862 |
| GGACCGUCUGUCCUUUGUCTT against Nectin2 | 0.618 |
| GCAUCUACUAUCCAAGUGATT against Alox8 | 2 (active) |
